Our source for the outcome and AC50 values is PubChem BioAssay (EPA / NIEHS).

Holding throughout (conditions): mRNA level, 48 h; actives raise or lower the signal
Read-out in assay [1]: growth arrest and DNA damage 45 (GADD45G), GADD45G (gene 10912)
As to the kind of experiment: LTEA_HepaRG_GADD45G: Life Technologies and Expression Analysis (LTEA) Assay for growth arrest and DNA damage 45 (GADD45G) using HepaRG (AID 2283499). The method, boiled down: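 GADD45G transcript level by qRT-PCR (housekeeping-normalized: ACTB, GAPDH, POLR2A) after 48 h chemical treatment of a single HepaRG lot in serum-free induction medium; eight-point half-log series up to 100 uM in 0.5% DMSO, duplicates, up- or down-regulation scored.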

Read-out in assay [2]: Glutamate-cysteine ligase regulatory (GCLM), GCLM (gene 2730)
As to the kind of experiment: LTEA_HepaRG_GCLM: Life Technologies and Expression Analysis (LTEA) Assay for Glutamate-cysteine ligase regulatory (GCLM) using HepaRG (AID 2283500). The method, boiled down:
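In this multiplexed HepaRG gene-expression assay, GCLM mRNA change after 48 h treatment (8 concentrations, max 100 uM) was scored against DMSO by bidirectional curve fitting.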

Read-out in assay [3]: Glutathione S-transferase M3 (GSTM3), GSTM3 (gene 2947)
As to the kind of experiment: LTEA_HepaRG_GSTM3: Life Technologies and Expression Analysis (LTEA) Assay for Glutathione S-transferase M3 (GSTM3) using HepaRG (AID 2283501). The method, boiled down: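 GSTM3 transcript levels came from Fluidigm TaqMan qRT-PCR normalized to three housekeeping genes, fitted in both directions against DMSO. HepaRG cultures received chemicals for 48 h in serum-free induction medium (0.5% DMSO), 8 half-log concentrations up to 100 uM, duplicate.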

Read-out in assay [4]: Heat shock 70 kDa protein 1 (HSPA1A), gene 3303
As to the kind of experiment: LTEA_HepaRG_HSPA1A: Life Technologies and Expression Analysis (LTEA) Assay for Heat shock 70 kDa protein 1 (HSPA1A) using HepaRG (AID 2283502). An outline of the steps: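 An oxidative-stress marker readout: HepaRG cells treated 48 h in duplicate with an eight-point series (highest 100 uM) had HSPA1A mRNA quantified by TaqMan qRT-PCR. Activity was fitted in both directions using 0.5% DMSO as baseline.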

Read-out in assay [5]: Hypoxia-inducible factor 1-alpha (Homo sapiens) (UniProt Q16665)
As to the kind of experiment: LTEA_HepaRG_HIF1A: Life Technologies and Expression Analysis (LTEA) Assay for Hypoxia-inducible factor 1 (HIF1A) Trancription factor using HepaRG (AID 2283503). An outline of the steps:
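Gain- or loss-of-signal HIF1A mRNA changes are fitted against a DMSO baseline. HepaRG cultures receive eight concentrations, highest 100 uM, for 48 h in serum-free induction medium with 0.5% DMSO.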

Read-out in assay [6]: 3-Hydroxy-3-Methylglutaryl-CoA Synthase 2 (HMGCS2), HMGCS2 (gene 3158)
In words: LTEA_HepaRG_HMGCS2: Life Technologies and Expression Analysis (LTEA) Assay for 3-Hydroxy-3-Methylglutaryl-CoA Synthase 2 (HMGCS2) using HepaRG (AID 2283504). An outline of the steps:
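Readout is HMGCS2 transcript by qRT-PCR, housekeeping-normalised (ACTB/GAPDH/POLR2A) and fitted bidirectionally against 0.5% DMSO. Differentiated HepaRG cells received chemicals 48 h, duplicate wells, eight half-log concentrations topping at 100 uM.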

Read-out in another assay: HGF (gene 3082)
As to the kind of experiment: LTEA_HepaRG_HGF: Life Technologies and Expression Analysis (LTEA) Assay for Hepatocyte Growth Facto (HGF) using HepaRG (AID 2283505). The method, boiled down: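 HGF transcript was quantified by TaqMan qRT-PCR against three housekeeping genes after 48 h treatment of HepaRG cells. Exposure ran in duplicate over eight half-log steps topping at 100 uM in 0.5% DMSO vehicle.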

Read-out in assay [7]: Insulin Like Growth Factor 1 (IGF1), IGF1 (gene 3479)
In words: LTEA_HepaRG_IGF1: Life Technologies and Expression Analysis (LTEA) Assay for Insulin Like Growth Factor 1 (IGF1) using HepaRG (AID 2283506). An outline of the steps: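 Endpoint: IGF1 mRNA change by qRT-PCR, housekeeping-normalized, fitted bidirectionally relative to 0.5% DMSO vehicle. Human HepaRG cells were treated 48 h in serum-free induction medium, eight half-log concentrations topping at 100 uM.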

Read-out in assay [8]: Intercellular Adhesion Molecule 1 (ICAM1), ICAM1 (gene 3383)
In words: LTEA_HepaRG_ICAM1: Life Technologies and Expression Analysis (LTEA) Assay for Intercellular Adhesion Molecule 1 (ICAM1) using HepaRG (AID 2283507). The method, boiled down:
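ICAM1 transcript levels measured by qRT-PCR, normalized to three housekeeping genes (ACTB, GAPDH, POLR2A), after 48 h chemical exposure of HepaRG cells. Duplicate eight-point half-log series from 100 uM in 0.5% DMSO; gain or loss fitted against vehicle.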

Read-out in assay [9]: Insulin-like growth factor-binding protein 1 (IGFBP1), IGFBP1 (gene 3484)
In words: LTEA_HepaRG_IGFBP1: Life Technologies and Expression Analysis (LTEA) Assay for Insulin-like growth factor-binding protein 1 (IGFBP1) using HepaRG (AID 2283508). An outline of the steps: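 Read-out is qRT-PCR transcript level normalized to three housekeeping genes, fitted in both directions against 0.5% DMSO. Differentiated HepaRG cells received eight half-log concentrations (top 100 uM) in duplicate for 48 h in serum-free induction medium.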

Read-out in assay [10]: Interleukin 6 (IL6), IL6 (gene 3569)
In words: LTEA_HepaRG_IL6: Life Technologies and Expression Analysis (LTEA) Assay for Interleukin 6 (IL6) using HepaRG (AID 2283509). The method, boiled down:
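Changes in IL6 mRNA, up or down relative to 0.5% DMSO controls, were derived from concentration-response curves in human HepaRG cells treated for 48 h at up to 100 uM, with ACTB, GAPDH and POLR2A as normalizers.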

Read-out in assay [11]: Interleukin 6 Receptor (IL6R), IL6R (gene 3570)
As to the kind of experiment: LTEA_HepaRG_IL6R: Life Technologies and Expression Analysis (LTEA) Assay for Interleukin 6 Receptor (IL6R) using HepaRG (AID 2283510).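 For AC50: differentiated human HepaRG liver cells in serum-free induction medium.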 The method, boiled down: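 In this HepaRG screen, test chemicals act on cells for 48 h at up to 100 uM (eight half-log points, duplicate wells). IL6R expression is quantified by qRT-PCR after normalization to ACTB, GAPDH and POLR2A, with DMSO as baseline.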

Read-out in assay [12]: Potassium channel subfamily K member 1 (KCNK1), KCNK1 (gene 3775)
In words: LTEA_HepaRG_KCNK1: Life Technologies and Expression Analysis (LTEA) Assay for Potassium channel subfamily K member 1 (KCNK1) using HepaRG (AID 2283511). An outline of the steps:
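Human HepaRG cultures receive test chemicals for 48 h in 0.5% DMSO, top concentration 100 uM with half-log dilutions. Induction or suppression of KCNK1 mRNA relative to DMSO is derived by bidirectional fitting of qRT-PCR data.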

Read-out in assay [13]: Keratin 19 (KRT19), KRT19 (gene 3880)
In words: LTEA_HepaRG_KRT19: Life Technologies and Expression Analysis (LTEA) Assay for Keratin 19 (KRT19) using HepaRG (AID 2283512). The method, boiled down:
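KRT19 transcript measured by TaqMan qRT-PCR, referenced to three housekeeping genes, after HepaRG cells received test chemicals for 48 h. Eight half-log concentrations, top 100 uM, 0.5% DMSO vehicle; increases and decreases both fitted.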

Read-out in assay [14]: JUN Transcription Factor, JUN (gene 3725)
As to the kind of experiment: LTEA_HepaRG_JUN: Life Technologies and Expression Analysis (LTEA) Assay for JUN Transcription Factor using HepaRG (AID 2283513). An outline of the steps: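 Gene-expression endpoint: JUN mRNA (qRT-PCR, normalized to three reference genes) in HepaRG cultures treated 48 h with chemicals, duplicate wells, 100 uM maximum with half-log dilutions; bidirectional fitting relative to 0.5% DMSO.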

Read-out in assay [15]: Lipase C (LIPC), LIPC (gene 3990)
In words: LTEA_HepaRG_LIPC: Life Technologies and Expression Analysis (LTEA) Assay for Lipase C (LIPC) using HepaRG (AID 2283514). The method, boiled down: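 In this multiplexed gene-expression screen, human HepaRG cultures received test chemicals for 48 h across eight concentrations with 100 uM highest, in duplicate. Values reflect LIPC mRNA induction or suppression versus DMSO vehicle, from normalized qRT-PCR.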

Read-out in assay [16]: Lipoprotein lipase (LPL), LPL (gene 4023)
In words: LTEA_HepaRG_LPL: Life Technologies and Expression Analysis (LTEA) Assay for Lipoprotein lipase (LPL) using HepaRG (AID 2283515). The method, boiled down:
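Concentration-response testing used half-log steps from 100 uM in 0.5% DMSO on human HepaRG cells, 48 h, duplicate wells. Phenobarbital 1 mM served as induction control; LPL mRNA was normalized to ACTB, GAPDH, POLR2A.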

Read-out in assay [17]: matrix metalloproteinase-10 (MMP10), MMP10 (gene 4319)
In words: LTEA_HepaRG_MMP10: Life Technologies and Expression Analysis (LTEA) Assay for matrix metalloproteinase-10 (MMP10) using HepaRG (AID 2283517). The method, boiled down: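 In differentiated HepaRG cultures kept in 0.5% DMSO, test chemicals act for 48 h over an eight-point range with a top dose of 100 uM. Expression is then quantified by TaqMan RT-PCR against ACTB, GAPDH and POLR2A.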

Read-out in a further assay: MYC, MYC (gene 4609)
As to the kind of experiment: LTEA_HepaRG_MYC: Life Technologies and Expression Analysis (LTEA) Assay for MYC using HepaRG (AID 2283518). An outline of the steps:
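MYC transcript changes, up or down relative to 0.5% DMSO, from TaqMan qRT-PCR normalized to three housekeeping genes. Human HepaRG cultures received chemicals for 48 h at eight half-log concentrations up to 100 uM, in duplicate.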

The source made the active and inactive calls. Rule for the calls: active = hit-call score of the fitted dose curve at least 0.9, where 1 is the maximum; inactive = score below 0.9.

Chain of Hypoxia-inducible factor 1-alpha (Homo sapiens) (Q16665 whole entry, looked up): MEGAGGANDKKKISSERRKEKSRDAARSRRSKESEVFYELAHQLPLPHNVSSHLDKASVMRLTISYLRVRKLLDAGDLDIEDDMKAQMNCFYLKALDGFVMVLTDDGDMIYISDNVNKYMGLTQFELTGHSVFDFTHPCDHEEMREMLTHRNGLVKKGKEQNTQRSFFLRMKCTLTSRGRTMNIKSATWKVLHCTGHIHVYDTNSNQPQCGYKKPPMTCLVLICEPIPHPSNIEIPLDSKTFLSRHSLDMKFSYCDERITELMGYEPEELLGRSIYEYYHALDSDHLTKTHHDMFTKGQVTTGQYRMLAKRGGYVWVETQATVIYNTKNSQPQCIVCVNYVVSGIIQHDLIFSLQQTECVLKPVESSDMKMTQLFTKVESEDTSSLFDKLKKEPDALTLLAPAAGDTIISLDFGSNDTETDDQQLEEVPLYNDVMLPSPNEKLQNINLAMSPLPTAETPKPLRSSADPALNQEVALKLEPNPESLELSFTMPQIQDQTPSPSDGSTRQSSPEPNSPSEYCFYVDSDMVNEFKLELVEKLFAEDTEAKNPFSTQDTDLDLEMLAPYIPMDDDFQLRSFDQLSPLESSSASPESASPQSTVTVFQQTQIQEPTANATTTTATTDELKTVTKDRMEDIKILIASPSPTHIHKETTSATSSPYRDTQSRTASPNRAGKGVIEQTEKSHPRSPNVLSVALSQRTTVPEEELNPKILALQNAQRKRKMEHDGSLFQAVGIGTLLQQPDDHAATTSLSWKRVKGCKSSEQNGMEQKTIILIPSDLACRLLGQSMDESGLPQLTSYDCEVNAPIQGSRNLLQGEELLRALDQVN

As for `CCCOC(=O)c1ccc(C(=O)OCCC)nc1`, the molecule was called inactive in assay [1], in [2], in [3], in assay [4], in assay [5] and in [6]. Further, the molecule was classed as inactive (in the assay with HGF (gene 3082); in assay [7]; in [8]; in [9]; in assay [10]; in assay [11]). For the same molecule, the molecule was called inactive in assay [12], in [13], in assay [14], in [15], in [16] and in assay [17]. Further, in the assay with MYC, MYC (gene 4609), the call was inactive.
As to `O=C(c1ccccc1)C1CCCCC1`, the call (in assay [1]; in [2]; in assay [3]; in assay [4]; in assay [5]; in the assay with HGF (gene 3082)) was inactive. Moreover, the molecule was classed as inactive in [7], in assay [8], in [9], in [10], in [11] and in assay [12]. Also, the outcome was “inactive” in assay [13]; “inactive” in [14]; “inactive” in assay [15]; “inactive” in [16]; “inactive” in assay [17]; “inactive” with MYC, MYC (gene 4609).
On to `C[C@]12CC[C@@H]3c4ccc(O)cc4C[C@@H](CCCCCCCCCS(=O)CCCC(F)(F)C(F)(F)F)[C@H]3[C@@H]1CC[C@@H]2O` (stereo not given in full), for which the half-maximal activity concentration (AC50) in assay [1] was 13000 nM (active); in assay [2], 46.4 nM (active); in assay [3], 29800 nM (active); in assay [6], 33600 nM (active); with HGF (gene 3082), 44.4 nM (active); in assay [8], 41.5 nM (active). Also, the AC50 in assay [9] is 22300 nM (active); in assay [10], 13900 nM (active); in assay [11], 24300 nM (active); in [12], 88.3 nM (active); in assay [14], 85.9 nM (active); in [17] it was 116 nM (active). The half-maximal activity concentration (AC50) in the assay with MYC, MYC (gene 4609) is 57.8 nM (active). In addition, the molecule was classed as inactive in assay [4], in assay [5], in assay [7], in assay [13] and in assay [16].
